Assay [1] concerns Human papillomavirus type 1a protein E7 (residues 44-93). Nature of the assay: small molecules binding HPV E7 44-93 – biochemical, small-molecule microarray, residues 44-93, 635 nm fluorescence, primary screen (AID 1108).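 Further: E7 fragment applied at 1 µg/mL in TBST for 1 h at 4 C; score combines spot fluorescence with its signal to noise ratio.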 The following applies: fluorescence 635 nm, higher = more signal.
The nature of assay [2]: hepatitis C replication reporter changes, two-sided – Huh7 cells, luciferase reporter, HCV replication inhibitor project, primary screen (AID 1109).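 Further: huh7 hepatoma cells harbouring a luciferase neomycin HCV replicon reporter; luciferase luminescence as measure of HCV replicon replication; test concentration not given here.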 As to conditions: Huh7 HCV replicon luciferase reporter, 48 h; higher = more signal. On the technique in general: A reporter such as luciferase makes a cellular process visible.
The target of assay [3] is Left-right determination factor 2 (Homo sapiens) (UniProt O00292). Nature of the assay: small molecules binding LEFTY2 protein – biochemical, small-molecule microarray, 635 nm fluorescence scan, primary screen (AID 1110). The following applies: higher = more signal.
Sequence of Left-right determination factor 2 (Homo sapiens) (O00292 whole entry, looked up): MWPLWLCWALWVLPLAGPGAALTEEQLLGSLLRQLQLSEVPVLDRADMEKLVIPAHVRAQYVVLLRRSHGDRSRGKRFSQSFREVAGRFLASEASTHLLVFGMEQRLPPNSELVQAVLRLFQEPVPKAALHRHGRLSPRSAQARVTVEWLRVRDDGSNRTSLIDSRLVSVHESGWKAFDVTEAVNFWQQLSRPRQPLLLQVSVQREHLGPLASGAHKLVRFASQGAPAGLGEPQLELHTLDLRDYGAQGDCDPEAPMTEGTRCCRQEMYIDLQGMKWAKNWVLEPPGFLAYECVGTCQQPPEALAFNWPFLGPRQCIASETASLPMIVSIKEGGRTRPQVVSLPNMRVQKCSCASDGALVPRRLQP
Assay [4] concerns the target Calmodulin-1 (Homo sapiens) (UniProt P0DP23). Nature of the assay: small molecules binding calmodulin-1 with EGTA – biochemical, small-molecule microarray, Cy5-labelled CALM1, profiling panel (AID 1111).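 Further: labelled calmodulin applied in Tris saline Tween buffer holding calcium plus EGTA and DTT.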 As to conditions: Cy5-CALM1 binding fluorescence, higher = more signal.
For assay [5] the target is unchanged. The experiment in a line: small molecules binding Ca-loaded calmodulin-1 – biochemical, small-molecule microarray, Cy5-labelled CALM1, plus calcium, artefact control for SMM control-protein annotation, profiling panel (AID 1112).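 Further: score merges spot fluorescence with signal to noise from triplicate slides.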 As to conditions: Cy5-CALM1 binding fluorescence, higher = more signal.
The nature of assay [6]: probe aWnt5a binding to arrayed compounds – biochemical, biotinylated probe, 635/667 nm fluorescence, primary screen (AID 1113).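 Further: score merges 667 nm fluorescence intensity with signal-to-noise per printed feature.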 The following applies: small-molecule microarray, higher = more signal.
The nature of assay [7]: probe aShh binding to arrayed compounds – biochemical, biotinylated probe, 635/667 nm fluorescence, primary screen (AID 1114).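 Further: probe is biotin-labelled aShh protein from a stem cell growth factor screen; measures binding of labelled protein to compounds printed on the slide; score merges feature fluorescence at 667 nm with signal-to-noise.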 The following applies: small-molecule microarray, higher = more signal.
Assay [8] in a line: probe aNog binding to arrayed compounds – biochemical, biotinylated probe, 635/667 nm fluorescence, primary screen (AID 1115).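 Further: probe is biotinylated aNog protein used at 0.15 µg/mL for 1 h at 4 C; z-score combines 667 nm fluorescence of each spot with its signal to noise.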 As to conditions: small-molecule microarray, higher = more signal.
The target of assay [9] is Torsin-1A-interacting protein 1 (Homo sapiens) (UniProt Q5JTV8). The experiment in a line: compound microarray binding of lysate hLAP1 – cell lysate, small-molecule microarray, COS7 lysate, 635/667 nm fluorescence, primary screen (AID 1116). The following applies: 635 nm fluorescence, higher = more signal.
Sequence of Torsin-1A-interacting protein 1 (Homo sapiens) (Q5JTV8 whole entry, looked up): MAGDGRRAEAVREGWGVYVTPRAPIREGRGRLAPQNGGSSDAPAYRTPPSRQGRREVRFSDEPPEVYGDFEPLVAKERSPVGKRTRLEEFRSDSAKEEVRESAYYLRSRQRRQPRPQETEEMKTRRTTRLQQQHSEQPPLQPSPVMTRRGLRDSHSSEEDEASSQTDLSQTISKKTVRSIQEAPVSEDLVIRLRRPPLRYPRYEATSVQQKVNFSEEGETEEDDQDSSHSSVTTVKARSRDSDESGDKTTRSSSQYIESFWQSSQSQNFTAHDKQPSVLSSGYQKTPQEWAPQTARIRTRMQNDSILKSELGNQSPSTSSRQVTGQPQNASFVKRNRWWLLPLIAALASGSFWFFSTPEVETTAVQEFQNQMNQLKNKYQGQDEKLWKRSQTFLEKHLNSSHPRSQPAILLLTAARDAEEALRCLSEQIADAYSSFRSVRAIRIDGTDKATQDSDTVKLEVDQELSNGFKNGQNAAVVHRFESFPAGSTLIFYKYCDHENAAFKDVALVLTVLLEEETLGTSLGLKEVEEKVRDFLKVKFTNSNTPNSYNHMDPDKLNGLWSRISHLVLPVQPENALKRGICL
The target of assay [10] is Alpha-bungarotoxin (Bungarus multicinctus) (UniProt P60615). The experiment in a line: compounds binding labelled alpha-BTX control protein – biochemical, small-molecule microarray, Alexa647 label, 635/667 nm fluorescence, artefact control for SMM control protein annotation, profiling panel (AID 1117). As to conditions: alpha-BTX-A647 binding fluorescence, higher = more signal.
Sequence of Alpha-bungarotoxin (Bungarus multicinctus) (P60615 whole entry, looked up): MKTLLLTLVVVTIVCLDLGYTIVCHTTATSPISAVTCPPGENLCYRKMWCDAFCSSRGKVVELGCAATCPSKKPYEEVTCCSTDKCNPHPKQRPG

The target of a further assay is Albumin (Bos taurus) (UniProt P02769). Nature of the assay: compounds binding labelled BSA control protein – biochemical, small-molecule microarray, Alexa647 label, 635/667 nm fluorescence, artefact control for SMM control protein annotation, profiling panel (AID 1118).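 Further: score merges 667 nm emission intensity and signal-to-noise per printed compound spot.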 As to conditions: BSA-A647 binding, fluorescence 635 nm, higher = more signal.
Sequence of Albumin (Bos taurus) (P02769 whole entry, looked up): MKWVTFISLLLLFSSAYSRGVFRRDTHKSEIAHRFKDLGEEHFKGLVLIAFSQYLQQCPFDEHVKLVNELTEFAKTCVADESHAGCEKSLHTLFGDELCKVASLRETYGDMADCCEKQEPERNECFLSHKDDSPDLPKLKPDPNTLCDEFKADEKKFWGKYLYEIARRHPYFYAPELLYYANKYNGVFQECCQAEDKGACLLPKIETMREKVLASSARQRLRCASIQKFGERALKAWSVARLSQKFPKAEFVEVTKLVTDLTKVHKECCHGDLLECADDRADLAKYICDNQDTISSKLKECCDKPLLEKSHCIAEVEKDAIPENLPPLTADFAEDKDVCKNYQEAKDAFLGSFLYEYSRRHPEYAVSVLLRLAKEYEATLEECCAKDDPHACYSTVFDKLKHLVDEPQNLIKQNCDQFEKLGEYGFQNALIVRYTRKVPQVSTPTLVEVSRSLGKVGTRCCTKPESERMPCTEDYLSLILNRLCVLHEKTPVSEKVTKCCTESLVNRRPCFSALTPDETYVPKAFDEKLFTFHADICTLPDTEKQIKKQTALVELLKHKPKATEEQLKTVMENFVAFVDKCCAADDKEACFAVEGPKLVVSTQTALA
A short description of assay [11]: probe aXIP binding to arrayed compounds – biochemical, NeuroSMM set, 635/667 nm fluorescence, primary screen (AID 1119).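 Further: probe is the protein aXip251-270 applied at 1 µg/mL to compound-printed slides; binding of probe to printed compounds measured as 667 nm fluorescence plus signal to noise.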 The following applies: small-molecule microarray, higher = more signal, called active from +8 up or from −8 down.
The nature of assay [12]: probe aNOTCH3 binding on compound microarray – biochemical, small-molecule microarray, 635/667 nm fluorescence, primary screen (AID 1120).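 Further: probe is a biotin-tagged antibody raised against NOTCH3 rather than NOTCH3 protein; score merges spot fluorescence near 667 nm with spot signal to noise.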 The following applies: higher = more signal.
Assay [13] in a line: probe aNOTCH2 binding on compound microarray – biochemical, small-molecule microarray, 635/667 nm fluorescence, primary screen (AID 1121).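 Further: score merges feature fluorescence read at 667 nm with its signal to noise.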 The following applies: higher = more signal.
Assay [14] addresses Carbonic anhydrase 2 (Homo sapiens) (UniProt P00918). Nature of the assay: compounds binding carbonic anhydrase 2 – biochemical, small-molecule microarray, Alexa647-labelled CAII, profiling panel (AID 1122). The following applies: CAII-A647 binding fluorescence, higher = more signal.
Assay [15] is described as follows: COS7 lysate on small-molecule microarray, probe aHis, 635 nm (AID 1123).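 Further: z-score combines 667nm fluorescence intensity with signal-to-noise per printed compound spot.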 As to conditions: COS7 cell lysate, fluorescence, higher = more signal.
A short description of assay [16]: probe aLAP1 signal on lysate-treated microarray – cell lysate, small-molecule microarray, COS7 lysate, primary screen (AID 1124).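 Further: lysate comes from COS7 cells expressing LAP1 and is applied at 0.3 µg/mL; score merges spot fluorescence near 667 nm with signal-to-noise over triplicate slides.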 The following applies: probe aLAP1, fluorescence, higher = more signal.
The subject of the next assay is Sam68 (KHDRBS1). The experiment in a line: compounds binding KHDRBS1 protein – biochemical, small-molecule microarray, 635 nm fluorescence, primary screen (AID 1125).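 Further: score merges 667 nm channel intensity with signal to noise over triplicate slides.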 The following applies: higher = more signal.
Assay [17] deals with Chordin-like protein 2 (CHRDL2). Nature of the assay: compounds binding chordin-like 2 – biochemical, small-molecule microarray, 635 nm fluorescence, primary screen (AID 1126).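 Further: printed compound slides probed with Chrdl2 protein at 4 µg/mL for 1 h at 4 C; score merges 667 nm emission intensity with signal to noise over three replicate slides.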 As to conditions: fluorescence 635 nm, higher = more signal.
Assay [18] concerns the target Concanavalin-A (Canavalia ensiformis) (UniProt P02866). Nature of the assay: compounds binding concanavalin A lectin – biochemical, small-molecule microarray, Alexa647 label, 635 nm, artefact control for SMM control protein annotation, primary screen (AID 1127).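 Further: z combines 667 nm emission intensity with signal-to-noise across three replicate slides.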 As to conditions: ConA-A647 binding fluorescence, higher = more signal.

SMILES strings stand for the structures. The source made the active and inactive calls.

Sequence of Concanavalin-A (Canavalia ensiformis) (P02866 whole entry, looked up): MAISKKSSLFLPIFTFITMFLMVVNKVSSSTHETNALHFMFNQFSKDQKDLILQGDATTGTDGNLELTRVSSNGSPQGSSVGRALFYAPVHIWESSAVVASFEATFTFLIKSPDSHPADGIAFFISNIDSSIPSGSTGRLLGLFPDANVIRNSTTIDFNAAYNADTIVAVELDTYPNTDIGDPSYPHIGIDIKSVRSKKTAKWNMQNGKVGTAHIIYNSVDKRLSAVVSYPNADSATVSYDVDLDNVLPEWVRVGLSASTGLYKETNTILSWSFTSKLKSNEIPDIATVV

On to `O=C1OCCC=C[C@H]2OC34C=CCN(CCN5CCOCC5)C(=O)[C@H]3N(CCCCCCO)C(=O)[C@@H]4C12` (stereo not given in full), for which the composite z-score in assay [1] was -0.149; in assay [3], -0.0529; in assay [4], -0.304; in assay [5], -1.07; in assay [6] it was -0.178; in assay [7] it was -0.289. Also, the composite z-score was -0.484 in assay [8]; 0.551 in assay [9]; -0.288 in assay [10]; -0.274 with Albumin (Bos taurus); -0.274 in assay [12]; -0.167 in assay [13]. The composite z-score is 0.844 in [14]; 0.1 in [15]; 0.133 in assay [16]; -0.614 in the assay on Sam68 (KHDRBS1); -0.592 in assay [17]; 0.0309 in assay [18]. Also, the z-score in assay [2] was -0.135. Also, in [11], the composite Z-score was 1 (inactive).

Consider `NC(=O)[C@@H]1[C@H]2C(=O)O[C@H](c3ccccc3)[C@H](c3ccccc3)N2[C@H](c2ccc(O)cc2)[C@@]12C(=O)Nc1ccc(C#CC3(O)CCCCCC3)cc12`, for which the composite z-score in assay [1] is 0.124; in [3], -0.0941; in [4], -0.363; in [5] it was 0.555; in [6] it was -0.202; in assay [7], 0.0684. Moreover, the composite z-score in assay [8] was 0.179; in [9] it was 1.59; in assay [10] it was -0.115; in the assay with Albumin (Bos taurus), -0.425; in assay [12] it was -0.15; in assay [13], -0.175. For the same compound, the composite z-score in assay [14] was 0.792; in assay [15], 0.514; in assay [16], -0.107; in the assay with Sam68 (KHDRBS1), -0.427; in [17], -0.571; in assay [18], -0.107. Moreover, in assay [2], the z-score is -0.293. Further, the composite Z-score in assay [11] was 0.339 (inactive).

In the case of `[N-]=[N+]=NCc1ccccc1C[C@]1(C(=O)O)N=C(c2ccc(OCCCO)cc2)O[C@H]1c1ccccc1N=[N+]=[N-]`, the composite z-score was found to be 1.18 in [1]; 0.11 in assay [3]; 1.23 in assay [4]; 0.0606 in assay [5]; 0.0919 in assay [6]; 0.0639 in assay [7]. Further, the composite z-score in assay [8] was determined as 1.59; in assay [9], 1.46; in [10], 1.76; with Albumin (Bos taurus), 0.82; in [12], 0.238; in assay [13], 0.0755. Also, the composite z-score in assay [14] is 0.55; in assay [15], 2.64; in [16] it was 0.571; in the assay on Sam68 (KHDRBS1), 1.32; in assay [17], -0.958; in assay [18] it was 1.05. The compound further returned a z-score in assay [2] of -1.11. In addition, the composite Z-score in assay [11] is -0.17 (inactive).

`COC(=O)[C@@]1(Cc2ccccc2)[C@H]2c3cc(C(=O)N4CCCC4)n(Cc4nc5ccccc5[nH]4)c3C[C@H]2CN1C(=O)c1ccccc1`: the composite z-score in [1] was 1.43; in [3] it was -0.0838; in assay [4], 2.55; in assay [5] it was 1.53; in assay [6] it was 0.0003; in assay [7], -0.2. For the same compound, the composite z-score was determined as 2.15 in assay [8]; 2.53 in assay [9]; 0.442 in assay [10]; 1.03 with Albumin (Bos taurus); 0.537 in [12]; 0.404 in assay [13]. The composite z-score in assay [14] was 0.653; in assay [15] it was 3.34; in [16], 0.988; in the assay on Sam68 (KHDRBS1), 1.3; in assay [17], -0.72; in assay [18] it was 0.912. The compound also returned a z-score in [2] of -1.89. Moreover, the composite Z-score in assay [11] was 0.579 (inactive).

`O=C(NCc1ccccc1)[C@@H]1c2ccccc2C(=O)N(CC23CC4CC(CC(C4)C2)C3)[C@H]1c1ccc(CO)cc1`: the composite z-score was 1.36 in [1]; 0.567 in assay [3]; 0.237 in assay [4]; -0.831 in assay [5]; -0.0957 in assay [6]; -0.0337 in [7]. For the same compound, the composite z-score in assay [8] is -0.584; in assay [9], 0.575; in assay [10], 0.645; with Albumin (Bos taurus), 0.438; in assay [12], -0.274; in [13], -0.265. Moreover, the composite z-score was 0.467 in assay [14]; 0.813 in [15]; 1.17 in assay [16]; 1.28 in the assay with Sam68 (KHDRBS1); 0.452 in assay [17]; 1.1 in assay [18]. Further, in assay [2], the z-score was -1.96. In [11], the composite Z-score is 1.23 (inactive).

These data come from PubChem BioAssay.
